Test results published in PubChem BioAssay (NCATS).
Inconclusive results are not listed. Activity calls are given as the source filed them. Unless noted, calls follow the shape of the dose curve; as a rule, active = well fitted curve in either direction with a large enough effect (not every such curve was filed as active); inconclusive = small, poorly fitted or top-dose-only effect, or another doubt; inactive = flat fitted curve, though single readings scatter.

Assays:
[1] = target: Lysosomal acid glucosylceramidase (Homo sapiens) (UniProt P04062); assay: Glucocerebrosidase-p2 (AID 348; in the data active = potency below about 10 µM; also: potency is read from the fitted curve at half-maximal effect); conditions: purified GBA, blue fluorogenic substrate, 40 min
Lysosomal acid glucosylceramidase (Homo sapiens), sequence (P04062 whole entry, looked up): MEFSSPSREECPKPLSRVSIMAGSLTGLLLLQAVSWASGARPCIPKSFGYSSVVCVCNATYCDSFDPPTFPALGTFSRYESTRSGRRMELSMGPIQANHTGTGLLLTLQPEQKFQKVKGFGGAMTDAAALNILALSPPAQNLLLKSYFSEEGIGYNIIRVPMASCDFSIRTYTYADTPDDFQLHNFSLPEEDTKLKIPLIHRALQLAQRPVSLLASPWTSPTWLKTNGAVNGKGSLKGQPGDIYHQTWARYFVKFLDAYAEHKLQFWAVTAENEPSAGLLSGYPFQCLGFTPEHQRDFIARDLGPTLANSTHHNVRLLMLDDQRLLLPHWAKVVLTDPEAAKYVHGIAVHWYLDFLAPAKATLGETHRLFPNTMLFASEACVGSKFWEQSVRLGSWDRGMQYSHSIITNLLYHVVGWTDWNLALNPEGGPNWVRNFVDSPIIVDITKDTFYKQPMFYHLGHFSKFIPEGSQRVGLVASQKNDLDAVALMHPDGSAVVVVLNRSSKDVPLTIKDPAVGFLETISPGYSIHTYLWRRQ
Summary of the method: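 Compounds titrated from 0.6 nM upwards against 0.2 nM enzyme in pH 5.9 citric acid/KH2PO4, taurocholate, tween-20; blue fluorogenic substrate 80 uM, 40 min room temperature, stopped and read Ex 365/Em 440 for AC50.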

[2] = AP1 Signaling Pathway (AID 357); conditions: ME-180 AP-1-bla reporter, EGF-induced, beta-lactamase ratio, 5 h; at 7.69 µM (top of the series) unless noted;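 also: ME-180 reporter cells stimulated with EGF at its EC50 level; % is scaled to controls: 0 for no effect and ±100 for the full control effect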
Summary of the method: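 A ratiometric CCF4 readout (405 nm excitation; 460 and 530 nm emission) quantified AP-1-driven beta-lactamase in ME-180 cells after 5 h with compound and EC50 EGF; AC50 values were derived for activators and inhibitors.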

[3] = target: Cytochrome P450 1A2 (Homo sapiens) (UniProt P05177); assay: p450-cyp1a2 (AID 410; calls by dose curve; also: potency is read from the fitted curve at half-maximal effect;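 as to activity change, negative = inhibition: -100% = full effect of reference inhibitor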); conditions: recombinant CYP1A2, luciferin-ME demethylation, luminescence; series mostly up to 57 µM
Cytochrome P450 1A2 (Homo sapiens), sequence (P05177 whole entry, looked up): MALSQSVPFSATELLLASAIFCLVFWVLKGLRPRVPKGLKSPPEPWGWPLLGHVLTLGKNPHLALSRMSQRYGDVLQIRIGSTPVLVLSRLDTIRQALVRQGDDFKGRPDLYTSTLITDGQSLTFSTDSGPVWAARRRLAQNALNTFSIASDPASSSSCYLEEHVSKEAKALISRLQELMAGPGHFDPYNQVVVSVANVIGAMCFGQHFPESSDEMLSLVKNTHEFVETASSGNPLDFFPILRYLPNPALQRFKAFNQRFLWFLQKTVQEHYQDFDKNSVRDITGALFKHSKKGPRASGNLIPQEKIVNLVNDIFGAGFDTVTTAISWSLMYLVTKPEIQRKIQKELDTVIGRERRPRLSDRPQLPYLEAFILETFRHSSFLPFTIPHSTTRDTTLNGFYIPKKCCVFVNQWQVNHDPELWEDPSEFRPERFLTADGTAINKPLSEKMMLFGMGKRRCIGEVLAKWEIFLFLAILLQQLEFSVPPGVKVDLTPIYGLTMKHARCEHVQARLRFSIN
Summary of the method: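 20nM CYP1A2 with 100uM Luciferin-ME (at Km) in 100mM KPO4; compound preincubated 10 min, NADPH regeneration added, 60 min at room temperature. Luciferin quantified by luminescence after detection reagent; normalized to 57 uM furafylline.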

[4] = Stat Signaling Pathway (AID 446); conditions: ME-180 SIE beta-lactamase reporter, IL-6 stimulated, 5 h; at 7.69 µM (top of the series) unless noted;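 also: ME-180 cervical cancer cells given 40 pM IL-6 alongside compound; SIE-controlled beta-lactamase reporter measured as 460/530 nm FRET emission ratio; % is scaled to controls: 0 for no effect and ±100 for the full control effect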
Summary of the method: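 Reporter line: ME-180 cervical carcinoma, SIE-beta-lactamase. Treatment: compound with 40 pM IL-6, 5 hrs, 37 C, in low-serum OPTI-MEM with 10 mM HEPES pH 7.3. Detection: 460/530 nm fluorescence.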

[5] = target: Glucocorticoid receptor (Homo sapiens) (UniProt P04150); assay: GR-EFC Redistribution (AID 451; calls by dose curve; also: potency is read from the fitted curve at half-maximal effect); conditions: CHO-K1 GR-EFC translocation, beta-gal luminescence, 2 h
Glucocorticoid receptor (Homo sapiens), sequence (P04150 whole entry, looked up, the tested form may be a part): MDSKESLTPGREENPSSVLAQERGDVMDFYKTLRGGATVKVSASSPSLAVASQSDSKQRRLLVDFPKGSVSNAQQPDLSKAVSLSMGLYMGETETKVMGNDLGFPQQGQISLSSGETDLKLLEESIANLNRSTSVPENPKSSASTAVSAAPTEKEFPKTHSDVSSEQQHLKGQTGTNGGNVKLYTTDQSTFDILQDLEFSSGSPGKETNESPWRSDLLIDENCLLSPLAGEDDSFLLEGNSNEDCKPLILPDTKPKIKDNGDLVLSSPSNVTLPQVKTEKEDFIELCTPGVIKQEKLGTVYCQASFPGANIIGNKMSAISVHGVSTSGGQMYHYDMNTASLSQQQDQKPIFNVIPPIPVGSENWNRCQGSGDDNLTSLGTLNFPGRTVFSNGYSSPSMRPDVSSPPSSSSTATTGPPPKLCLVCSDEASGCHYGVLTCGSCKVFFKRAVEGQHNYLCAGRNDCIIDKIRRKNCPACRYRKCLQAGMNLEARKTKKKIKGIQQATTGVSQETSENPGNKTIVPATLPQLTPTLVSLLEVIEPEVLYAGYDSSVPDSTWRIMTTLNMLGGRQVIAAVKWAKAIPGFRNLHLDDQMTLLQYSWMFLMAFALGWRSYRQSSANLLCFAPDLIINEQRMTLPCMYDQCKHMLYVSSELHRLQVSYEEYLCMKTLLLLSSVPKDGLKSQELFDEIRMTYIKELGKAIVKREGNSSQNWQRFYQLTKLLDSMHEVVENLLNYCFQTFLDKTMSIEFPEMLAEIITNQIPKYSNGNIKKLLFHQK
Summary of the method: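 CHO-K1 cells expressing nuclear EA and GR-ED fragments of b-gal; compounds titrated up to 46 uM final, 2 h at 37 C. GR nuclear translocation read as complemented b-gal luminescence after 1 h RT detection.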

[6] = target: Mitogen-activated protein kinase 10 (Mus musculus) (UniProt Q61831); assay: JNK3 AlphaScreen Assay (AID 530); conditions: JNK3 lysate, c-Jun phosphorylation; series mostly up to 57.1 µM;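 also: kinase came from lysate of stimulated human HepG2 cells; signal reports phosphorylation of biotinylated GST-cJun 1-79 at Ser73 with 10 µM ATP; % is scaled to controls: 0 for no effect and ±100 for the full control effect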
Summary of the method: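 Pre-activated (IL-1β/TNFα) JNK3 in HepG2 lysates phosphorylates biotin-GST-cJun(1-79), 10 uM ATP; anti-phospho-cJun(Ser73) AlphaScreen read at room temperature, pH 7.6 Tris buffer. Compounds pre-incubated 15 min as titrations.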

[7] = target: 3',5'-cyclic-AMP phosphodiesterase 4B (Homo sapiens) (UniProt Q07343); assay: qHTS Assay for Inhibitors of PDE-IV (AID 607; active = well fitted activation curve with a large enough effect in the main read-out, with a control signal flat, not every such curve was filed as active; also: % of control where 0% means no effect); conditions: HEK293 ACTOne CNG channel cells, membrane potential fluorescence; series mostly up to 22.9 µM
3',5'-cyclic-AMP phosphodiesterase 4B (Homo sapiens), sequence (Q07343 whole entry, looked up): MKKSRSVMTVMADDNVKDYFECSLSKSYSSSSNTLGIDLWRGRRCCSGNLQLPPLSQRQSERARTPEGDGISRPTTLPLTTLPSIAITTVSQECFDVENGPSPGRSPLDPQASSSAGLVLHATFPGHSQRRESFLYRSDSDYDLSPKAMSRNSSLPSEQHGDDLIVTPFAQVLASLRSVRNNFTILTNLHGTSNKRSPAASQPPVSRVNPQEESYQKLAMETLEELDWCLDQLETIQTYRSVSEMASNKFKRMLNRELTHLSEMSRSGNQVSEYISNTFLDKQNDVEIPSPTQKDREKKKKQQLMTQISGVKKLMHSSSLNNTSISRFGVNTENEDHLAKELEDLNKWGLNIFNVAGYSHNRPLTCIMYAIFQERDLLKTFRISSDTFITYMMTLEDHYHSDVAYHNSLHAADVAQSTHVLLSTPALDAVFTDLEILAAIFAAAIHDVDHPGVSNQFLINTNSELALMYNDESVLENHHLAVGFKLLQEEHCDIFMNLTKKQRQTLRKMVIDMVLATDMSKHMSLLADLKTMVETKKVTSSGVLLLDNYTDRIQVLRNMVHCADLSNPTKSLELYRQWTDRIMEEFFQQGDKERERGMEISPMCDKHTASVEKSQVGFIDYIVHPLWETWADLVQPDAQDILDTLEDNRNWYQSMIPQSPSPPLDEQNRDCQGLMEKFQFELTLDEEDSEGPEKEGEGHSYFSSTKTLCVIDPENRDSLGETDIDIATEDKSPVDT
Summary of the method: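 Cell-based read-out of cAMP via a modified cyclic nucleotide-gated channel and membrane potential dye (535/590 nm) in HEK293 cells expressing PDE4 endogenously. Compounds tested up to 22.9 uM final; 100 uM RO 20-1724 reference.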

[8] = target: Cytochrome P450 3A4 (Homo sapiens) (UniProt P08684); assay: qHTS Assay for Activators of Cytochrome P450 3A4 (AID 885; active = well fitted curve in the direction sought with a large enough effect; an effect the other way counts as inactive or inconclusive; also: nearly all actives have a fitted effect of over 65% in size); conditions: recombinant CYP3A4, Luciferin-PPXE luminescence, 60 min; series mostly up to 57.1 µM
Cytochrome P450 3A4 (Homo sapiens), sequence (P08684 whole entry, looked up): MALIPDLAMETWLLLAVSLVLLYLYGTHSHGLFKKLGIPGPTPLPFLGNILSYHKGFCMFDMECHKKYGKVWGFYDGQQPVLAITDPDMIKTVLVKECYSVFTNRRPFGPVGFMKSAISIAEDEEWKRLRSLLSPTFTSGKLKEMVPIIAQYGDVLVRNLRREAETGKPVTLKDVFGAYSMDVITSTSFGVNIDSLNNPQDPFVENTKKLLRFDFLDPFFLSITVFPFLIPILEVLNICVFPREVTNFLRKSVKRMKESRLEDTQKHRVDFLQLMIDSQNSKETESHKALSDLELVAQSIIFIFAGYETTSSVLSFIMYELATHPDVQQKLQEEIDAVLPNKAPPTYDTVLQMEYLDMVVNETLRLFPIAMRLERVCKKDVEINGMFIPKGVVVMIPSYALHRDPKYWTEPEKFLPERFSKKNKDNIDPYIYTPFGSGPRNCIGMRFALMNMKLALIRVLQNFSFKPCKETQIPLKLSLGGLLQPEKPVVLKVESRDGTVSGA
Summary of the method: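 Signal was normalized against complete inhibition by 57 uM ketoconazole. The reaction used 20nM CYP3A4 with 25uM Luciferin-PPXE, 10-min compound preincubation and a 60-min NADPH-supported step at RT.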

[9] = target: Cytochrome P450 2D6 (Homo sapiens) (UniProt P10635); assay: qHTS Assay for Inhibitors and Substrates of Cytochrome P450 2D6 (AID 891; active = well fitted curve in the direction sought with a large enough effect; an effect the other way counts as inactive or inconclusive; also: potency is read from the fitted curve at half-maximal effect; nearly all actives have a fitted effect of over 60% in size); conditions: recombinant CYP2D6, luciferin-ME EGE luminescence; series mostly up to 57.1 µM
Cytochrome P450 2D6 (Homo sapiens), sequence (P10635 whole entry, looked up): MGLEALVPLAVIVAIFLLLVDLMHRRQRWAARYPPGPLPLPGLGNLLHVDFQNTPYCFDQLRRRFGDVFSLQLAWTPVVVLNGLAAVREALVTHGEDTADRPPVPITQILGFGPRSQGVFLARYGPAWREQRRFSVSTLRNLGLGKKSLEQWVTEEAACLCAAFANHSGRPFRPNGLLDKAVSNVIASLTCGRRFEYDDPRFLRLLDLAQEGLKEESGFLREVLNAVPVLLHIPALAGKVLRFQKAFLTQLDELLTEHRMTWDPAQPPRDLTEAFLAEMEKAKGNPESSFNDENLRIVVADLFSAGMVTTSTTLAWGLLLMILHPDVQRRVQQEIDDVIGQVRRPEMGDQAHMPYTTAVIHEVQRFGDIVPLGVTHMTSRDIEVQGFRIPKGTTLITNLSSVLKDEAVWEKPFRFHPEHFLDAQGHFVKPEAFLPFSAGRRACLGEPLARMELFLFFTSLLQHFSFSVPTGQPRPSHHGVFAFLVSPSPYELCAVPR
Summary of the method: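 Human CYP2D6 (5 nM) with 30 uM Luciferin-ME EGE (at Km) in 100 mM KPO4, compound preincubated 10 min, then NADPH regeneration system for 60 min at room temperature. Luciferin read by luminescence; normalized to 1.43 uM quinidine.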

[10] = qHTS Assay for Lipid Storage Modulators (AID 1519; calls by dose curve); conditions: Drosophila S3 cells, BODIPY lipid droplet/cell ratio, laser cytometry, cells loaded with oleic acid; for activity change, negative = inhibition: at 57.5 µM (top of the series)
Summary of the method: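 Cells seeded at 5,000 per well were treated with compounds over a concentration series and loaded with oleic acid (400 uM, as added). Lipid droplet fluorescence (488 nm excitation, 500-530 nm channel) was read by laser-scanning cytometry and normalized to 20 uM Triacsin C.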

[11] = Primary qHTS for small molecule stabilizers of the endoplasmic reticulum resident proteome: Secreted ER Calcium Modulated Protein (SERCaMP) assay (AID 1508630; active = well fitted curve in the direction sought with a large enough effect; an effect the other way counts as inactive or inconclusive; also: % is scaled to controls: 0 for no effect and ±100 for the full control effect); conditions: SH-SY5Y GLuc-SERCaMP (Gaussia luciferase released on ER calcium loss) secretion, thapsigargin, luminescence; series mostly up to 38.4 µM
Summary of the method: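 GLuc-SERCaMP-expressing SH-SY5Y cells, pretreated 16 h with compound, are challenged with thapsigargin to empty ER calcium stores; after 4 h, coelenterazine is added directly to the medium and luminescence is imaged.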

[12] = target: Cytochrome P450 2C19 (Homo sapiens) (UniProt P33261); assay: qHTS Assay for Inhibitors and Substrates of Cytochrome P450 2C19 (AID 899; active = well fitted curve in the direction sought with a large enough effect; an effect the other way counts as inactive or inconclusive; also: potency is read from the fitted curve at half-maximal effect; nearly all actives have a fitted effect of over 60% in size); conditions: recombinant CYP2C19, luciferin-H EGE luminescence; series mostly up to 57.1 µM
Cytochrome P450 2C19 (Homo sapiens), sequence (P33261 whole entry, looked up): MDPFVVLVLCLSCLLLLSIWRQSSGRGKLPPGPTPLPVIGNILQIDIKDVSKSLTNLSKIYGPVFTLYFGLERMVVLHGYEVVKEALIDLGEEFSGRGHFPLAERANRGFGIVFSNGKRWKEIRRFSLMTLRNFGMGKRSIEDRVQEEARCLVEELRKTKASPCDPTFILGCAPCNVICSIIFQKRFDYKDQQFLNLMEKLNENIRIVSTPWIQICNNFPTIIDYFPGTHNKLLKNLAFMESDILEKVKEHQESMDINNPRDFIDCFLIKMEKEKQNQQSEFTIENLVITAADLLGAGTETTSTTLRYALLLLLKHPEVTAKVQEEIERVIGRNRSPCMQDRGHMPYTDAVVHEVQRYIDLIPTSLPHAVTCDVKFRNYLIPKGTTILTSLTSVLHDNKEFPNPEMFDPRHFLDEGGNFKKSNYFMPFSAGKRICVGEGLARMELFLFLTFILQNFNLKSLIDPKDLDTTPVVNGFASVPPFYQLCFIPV
Summary of the method: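 5 nM human CYP2C19 with 10uM Luciferin-H EGE (at KM) in 50mM KPO4, compound preincubated 10 min at 37C, then NADPH regeneration for 60 min at 37C. Luciferin read by luminescence after detection reagent; normalized to 57uM ketoconazole as full inhibition.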

[13] = qHTS Assay for Identification of Small Molecule Agonists for Hypoxia Response Element Signaling Pathway (AID 914; active = well fitted activation curve with a large enough effect in the signal ratio, with a control signal flat, not every such curve was filed as active; the % refers to the signal ratio; also: % of control where 0% means no effect); conditions: ME-180 (cervical carcinoma) HRE-bla reporter, beta-lactamase ratio, CoCl2, 17 h; activation: stronger effect = higher value
Summary of the method: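 HRE-bla ME-180 cells, overnight plating in Opti-MEM with 0.5% dialyzed FBS; cpd titration + EC50 CoCl2, 17 h, 37 degrees Celsius; CCF4 2.5 h RT; 460/530 nm ratio; AC50.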

[14] = measured here: cell count channel max response
[15] = measured here: lipid channel max response

N#Cc1ccc(CN2CCC3(CC2)CCN(C(=O)c2ccncc2)CC3)cc1
inactive: Potency [1] > 11.4 µM | activity change, negative = inhibition [2] 1.51% | Potency [3] | activity, negative = inhibition [4] -3.87% | Potency [5] > 46 µM | Potency [6] | Potency [7] | Potency [8] | activity change, negative = inhibition [10] 1.92% | outcome [11]
15.7%: max response [10, 14]
active: Potency [9] 6.31 µM
18.7%: max response [10, 15]

COc1ccccc1CN1CCCC2(CCN(C(=O)c3c(C)noc3C)CC2)C1
17.9%: max response [10, 15]
14.6%: max response [10, 14]
inactive: Potency [1] > 11.4 µM | activity change, negative = inhibition [2] -9.04% | Potency [3] | activity, negative = inhibition [4] -7.32% | Potency [5] > 46 µM | Potency [6] | Potency [7] | Potency [8] | activity change, negative = inhibition [10] 1.7% | outcome [11]

COc1ccccc1CN1CCC2(CC1)CCN(C(=O)c1c(C)noc1C)CC2
11.3%: max response [10, 14]
inactive: Potency [1] > 11.4 µM | activity change, negative = inhibition [2] 4.81% | Potency [3] | activity, negative = inhibition [4] -4.2% | Potency [5] > 46 µM | Potency [6] | Potency [7] | activity change, negative = inhibition [10] 1.42% | outcome [11]
active: Potency [9] 7.94 µM
18.8%: max response [10, 15]

Cn1cccc1C(=O)N1CCC2(CCN(Cc3ccccc3)CC2)CC1
22.8%: max response [10, 15]
16.4%: max response [10, 14]
active: Potency [9] 7.94 µM
inactive: Potency [1] > 11.4 µM | activity change, negative = inhibition [2] -1.12% | Potency [3] | activity, negative = inhibition [4] 4.92% | Potency [5] > 46 µM | Potency [6] | Potency [7] | activity change, negative = inhibition [10] 4.86% | outcome [11]

COc1ccc(NC(=O)N2CCC3(CC2)CCN(S(C)(=O)=O)CC3)cc1
active: Potency [12] 3.16 µM
28.9%: max response [10, 15]
inactive: Potency [1] > 11.4 µM | activity change, negative = inhibition [2] -1.54% | Potency [3] | activity, negative = inhibition [4] 2.59% | Potency [5] > 46 µM | Potency [6] | Potency [7] | activity change, negative = inhibition [10] 8.18% | outcome [11]
16.5%: max response [10, 14]

Cn1cccc1C(=O)N1CCC2(CCN(Cc3ccncc3)CC2)CC1
inactive: Potency [1] > 11.4 µM | activity change, negative = inhibition [2] -3.94% | activity, negative = inhibition [4] -9.94% | Potency [6] | Potency [7] | Potency [8] | activation [13] -5.1% | activity change, negative = inhibition [10] 4.51% | outcome [11]
active: Potency [3] 15.8 µM
3.28%: max response [10, 15]
-5.01%: max response [10, 14]

O=S(=O)(c1ccccc1)N1CCC2(CC1)CN(c1ccccn1)C2
inactive: Potency [1] > 11.4 µM | activity change, negative = inhibition [2] 16% | Potency [3] | activity, negative = inhibition [4] -15% | Potency [5] > 46 µM | Potency [6] | Potency [7] | Potency [8] | activity change, negative = inhibition [10] -4.43% | outcome [11]
-4.86%: max response [10, 14]
-8.67%: max response [10, 15]

O=S(=O)(c1ccccc1)N1CCC2(CCN(Cc3ccccc3)CC2)CC1
18.1%: max response [10, 14]
22.9%: max response [10, 15]
inactive: Potency [1] > 11.4 µM | activity change, negative = inhibition [2] 5.55% | Potency [3] | activity, negative = inhibition [4] 1.04% | Potency [5] > 46 µM | Potency [6] | Potency [7] | activation [13] 14.1% | activity change, negative = inhibition [10] 3.53% | outcome [11]

CC(C)CN1CCC2(CC1)CCN(C(=O)c1ccncc1)CC2
14.2%: max response [10, 14]
14.7%: max response [10, 15]
active: Potency [9] 3.98 µM
inactive: Potency [1] > 11.4 µM | activity change, negative = inhibition [2] -3.14% | Potency [3] | Potency [5] > 46 µM | Potency [6] | Potency [7] | Potency [8] | activity change, negative = inhibition [10] 0.393% | outcome [11]

N#Cc1cccc(NC(=O)N2CC3(CCN(C(=O)c4cc(C(F)(F)F)cc(C(F)(F)F)c4)CC3)C2)c1
active: Potency [3] 12.6 µM | Potency [12] 0.631 µM
inactive: Potency [1] > 11.4 µM | activity change, negative = inhibition [2] -13.9% | activity, negative = inhibition [4] -7.2% | Potency [5] > 46 µM | Potency [6] | Potency [7] | Potency [8] | activity change, negative = inhibition [10] -0.946% | outcome [11]
14%: max response [10, 14]
14.4%: max response [10, 15]
